tested on: T1, NIK; conditions: concentration: 1 μM, replicates: in singlicate; n = 1
T1 construct: gene MAP3K14
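Note: KINOMEscan kinase panel screen.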

Compound	%Inh [%]
NS(=O)(=O)c1cccc(-c2ccc3ncc(N4CCOCC4)nc3c2)c1 [GSK1535721]	0
CN1c2ccc(CNc3ccc(F)cc3)cc2-c2c(cnn2C)S1(=O)=O	0
Cc1cn2c(=O)cc(N3CCOCC3)nc2n1Cc1cccc(Cl)c1Cl [GSK2334006]	0
CC(C)(C)n1cnc2c(N)ncnc21 [SKF-97359]	33
O=c1cc(N2CCOCC2)nc2n(Cc3cccc(F)c3)ccn12 [GSK2297430]	7
O=C(c1ccc(-c2cc(-c3c[nH]nc3-c3ccccn3)ccn2)cc1)N1CCOCC1 [GW812171]	32
COc1ccc(Nc2nccc(N3CCC(NC(=O)Nc4cccc(C(C)=O)c4)C3)n2)cc1 (stereo not drawn) [GSK1379731]	2
Cc1ccc(NC(=O)c2ccnc(N3CCN(C)CC3)c2)cc1-c1ccc(C(=O)NCC2CC2)cc1 [GW775604]	4
Nc1nccc(-c2c(-c3ccc(F)cc3)ncn2C2CCN(CC(F)(F)F)CC2)n1 [SB-236560]	13
Cc1nnc(-c2ccc3ncc(-c4ccc(S(C)=O)cc4)n3c2)o1 (stereo not drawn)	0
CN(C1=C(c2ccccc2)C(=O)NC1=O)c1ccccc1 [SB-334860]	0
CSc1ccc(-c2cc3ncnc(SCC(=O)O)c3s2)cc1	0
O=C1Cc2cc(Nc3nc(NCc4cccc(S(=O)(=O)C(F)(F)F)c4)ncc3C(F)(F)F)ccc2N1	4
Cc1ccc(C(=O)NCC(N)=O)cc1-n1c(C)cc(OCc2ccc(F)cc2F)c(Br)c1=O	0
CN(C(=O)c1ccc(-c2cc(-c3c[nH]nc3-c3ccccn3)ccn2)cc1)C1CCOCC1 [GW810083]	29
c1ccc(-c2cc(-c3c[nH]nc3-c3ccccn3)ccn2)cc1 [GW576604]	24
COc1cc2c(cc1OC[C@@H](O)CO)ncc1c3ccc(C#N)cc3[nH]c21	60

Compound	%Inh [%]
CCCCCc1nc2c(N)ncnc2n1CCCCC [SKF-97255]	0
Fc1ccc(-c2ncn(CCCN3CCOCC3)c2-c2cccnc2)cc1 [SB-211743]	41
Cc1cccc(Cn2ccn3c(=O)cc(N4CCOCC4)nc23)c1 [GSK2297542]	0
Fc1ccc(-c2nn3c(OCC(F)(F)F)cccc3c2-c2ccncc2)cc1 [GW514784]	56
COc1cc2c(cc1OCCN1CCN(C)CC1)ncc1c3ccc(C#N)cc3[nH]c21	76
COc1ccc(COc2cc(-n3cnc4ccccc43)sc2C(N)=O)cc1 [GSK1024304]	10
O=C(NOCC1CC1)c1ccc(F)c(F)c1Nc1ccc(I)cc1Cl	0
Cc1c2ccc(N(C)c3ccnc(Nc4cccc(S(N)(=O)=O)c4)n3)cc2nn1Cc1ccccc1.Cl.Cl [GW787226]	0
O=c1cc(N2CCOCC2)nc2n(Cc3cccc(C(F)(F)F)c3)ccn12 [GSK2297543]	25
Cc1nnc(-c2ccc(C)c(-c3ccc(C(=O)Nc4ccc(NS(C)(=O)=O)cc4)cc3)c2)o1 [GW702865]	16
O=C(NCCNc1ccnc(Nc2ccc(F)cc2)n1)c1cc2ccccc2s1 [GSK1379874]	0
Cc1nnc(-c2ccc3occ(-c4ccc(C(C)O)cc4)c3c2)o1 (stereo not drawn)	0
CCn1cnc2c(N)ncnc21 [GW345098]	6
N#Cc1c(N2CCOCC2)sc(-c2ccn[nH]2)c1-c1ccc(Cl)cc1	8
Cl.Oc1cccc(Nc2ccnc3cc(-c4ccncc4)ccc23)c1 [GW494601]	30
O=C(NCCNc1ccnc(Nc2ccc(F)cc2)n1)Nc1ccccc1F [GSK1379880]	9

tested on: T2, NIM1; conditions: concentration: 1 μM, replicates: in singlicate; n = 1
T2 construct: gene MGC42105

Compound	%Inh [%]
NS(=O)(=O)c1cccc(-c2ccc3ncc(N4CCOCC4)nc3c2)c1 [GSK1535721]	0
CN1c2ccc(CNc3ccc(F)cc3)cc2-c2c(cnn2C)S1(=O)=O	0
Cc1cn2c(=O)cc(N3CCOCC3)nc2n1Cc1cccc(Cl)c1Cl [GSK2334006]	7
CC(C)(C)n1cnc2c(N)ncnc21 [SKF-97359]	17
O=c1cc(N2CCOCC2)nc2n(Cc3cccc(F)c3)ccn12 [GSK2297430]	0
O=C(c1ccc(-c2cc(-c3c[nH]nc3-c3ccccn3)ccn2)cc1)N1CCOCC1 [GW812171]	0
COc1ccc(Nc2nccc(N3CCC(NC(=O)Nc4cccc(C(C)=O)c4)C3)n2)cc1 (stereo not drawn) [GSK1379731]	12
Cc1ccc(NC(=O)c2ccnc(N3CCN(C)CC3)c2)cc1-c1ccc(C(=O)NCC2CC2)cc1 [GW775604]	0
Nc1nccc(-c2c(-c3ccc(F)cc3)ncn2C2CCN(CC(F)(F)F)CC2)n1 [SB-236560]	50
Cc1nnc(-c2ccc3ncc(-c4ccc(S(C)=O)cc4)n3c2)o1 (stereo not drawn)	0
CN(C1=C(c2ccccc2)C(=O)NC1=O)c1ccccc1 [SB-334860]	34
CSc1ccc(-c2cc3ncnc(SCC(=O)O)c3s2)cc1	0
O=C1Cc2cc(Nc3nc(NCc4cccc(S(=O)(=O)C(F)(F)F)c4)ncc3C(F)(F)F)ccc2N1	26
Cc1ccc(C(=O)NCC(N)=O)cc1-n1c(C)cc(OCc2ccc(F)cc2F)c(Br)c1=O	0
CN(C(=O)c1ccc(-c2cc(-c3c[nH]nc3-c3ccccn3)ccn2)cc1)C1CCOCC1 [GW810083]	20
c1ccc(-c2cc(-c3c[nH]nc3-c3ccccn3)ccn2)cc1 [GW576604]	20
COc1cc2c(cc1OC[C@@H](O)CO)ncc1c3ccc(C#N)cc3[nH]c21	30

Compound	%Inh [%]
CCCCCc1nc2c(N)ncnc2n1CCCCC [SKF-97255]	27
Fc1ccc(-c2ncn(CCCN3CCOCC3)c2-c2cccnc2)cc1 [SB-211743]	0
Cc1cccc(Cn2ccn3c(=O)cc(N4CCOCC4)nc23)c1 [GSK2297542]	8
Fc1ccc(-c2nn3c(OCC(F)(F)F)cccc3c2-c2ccncc2)cc1 [GW514784]	0
COc1cc2c(cc1OCCN1CCN(C)CC1)ncc1c3ccc(C#N)cc3[nH]c21	64
COc1ccc(COc2cc(-n3cnc4ccccc43)sc2C(N)=O)cc1 [GSK1024304]	28
O=C(NOCC1CC1)c1ccc(F)c(F)c1Nc1ccc(I)cc1Cl	0
Cc1c2ccc(N(C)c3ccnc(Nc4cccc(S(N)(=O)=O)c4)n3)cc2nn1Cc1ccccc1.Cl.Cl [GW787226]	0
O=c1cc(N2CCOCC2)nc2n(Cc3cccc(C(F)(F)F)c3)ccn12 [GSK2297543]	14
Cc1nnc(-c2ccc(C)c(-c3ccc(C(=O)Nc4ccc(NS(C)(=O)=O)cc4)cc3)c2)o1 [GW702865]	19
O=C(NCCNc1ccnc(Nc2ccc(F)cc2)n1)c1cc2ccccc2s1 [GSK1379874]	33
Cc1nnc(-c2ccc3occ(-c4ccc(C(C)O)cc4)c3c2)o1 (stereo not drawn)	0
CCn1cnc2c(N)ncnc21 [GW345098]	0
N#Cc1c(N2CCOCC2)sc(-c2ccn[nH]2)c1-c1ccc(Cl)cc1	54
Cl.Oc1cccc(Nc2ccnc3cc(-c4ccncc4)ccc23)c1 [GW494601]	0
O=C(NCCNc1ccnc(Nc2ccc(F)cc2)n1)Nc1ccccc1F [GSK1379880]	14

From publication PMC5540273 (PLoS ONE, 2017)
